Test results: paper PMC4552634, “A New Set of Chemical Starting Points with Plasmodium falciparum Transmission-Blocking Potential for Antimalarial Drug Discovery” (PLoS ONE, 2015)
The whole screen tested about 13,000 compounds, of which about 3,200 (25%) showed an effect of 50% or more. The list shows a part of the results.

These compounds were tested on P. falciparum stage V gametocytes. Conditions: 48 h, 5 µM; inhibitor.
Set-up: BacTiter-Glo ATP luminescence viability of purified stage V gametocytes in 384-well plates, per cent inhibition versus DMSO
`CCCNC(=O)c1ccc(N2CCC(c3ccccc3C)CC2)nc1` [TCMDC-134583] was tested, and the “% Inhibition” value was 17.76%. `COc1ccccc1N1CCN(C(C(=O)NCc2ccc(C)cc2)c2ccc(C)cc2)CC1` (stereo not drawn) [TCMDC-135501] was tested, and the “% Inhibition” value was -5.21%. In the case of `O=C(Nc1ccc(N2CCNCC2)cc1)c1ccn2ncc(-c3cccc(Cl)c3)c2n1` [TCMDC-132663], the “% Inhibition” value was 113.1%. With `Cc1ccccc1C1CCN(C2CCC(NC(=O)c3csc(-c4cccc(Cl)c4)n3)CC2)CC1` (stereo not drawn) [TCMDC-134104] the “% Inhibition” value was -68.67%. For `O=C(/C=C/C=C/c1ccccc1)NC1CCC(CN2CCC(c3c[nH]c4ccccc34)CC2)CC1` (stereo not drawn) [TCMDC-139708], the “% Inhibition” value was 100.6%. For `O=C(CSc1cccc[n+]1[O-])c1ccc(Cc2ncc(C(F)(F)F)cc2Cl)s1` [TCMDC-125823], the “% Inhibition” value was 10.92%. `CC1CN(c2cc(=O)n(Cc3cccc(NC(=O)Nc4ccc(-c5ccccc5)cc4)c3)cn2)CC(C)N1` (stereo not drawn) [TCMDC-133365] was tested, and the “% Inhibition” value was -7.987%. For `COc1ccc(C2CC(c3cccs3)=NN2C(=O)CNc2ccccc2F)cc1OC` (stereo not drawn) [TCMDC-123552], the “% Inhibition” value was -9.982%. In the case of `CNC(=O)CC(=O)NCCc1ccc(Cl)cc1` [TCMDC-131647], the “% Inhibition” value was -3.705%. In the case of `CC(=O)N(C)C1CCN(Cc2cccc(-c3ccc(-c4nc5ccc(C(F)(F)F)cc5[nH]4)cc3)c2)C1` (stereo not drawn) [TCMDC-133884], the “% Inhibition” value was -40.19%. For `O=C(Nc1ccc(-c2cccc(-c3nc4ccc(C(F)(F)F)cc4[nH]3)c2)cc1)c1csnn1` [TCMDC-136903], the “% Inhibition” value was -25.31%. With `Cc1noc(C)c1-c1cccc(CNCc2cccc(-c3cccc(-c4nc5ccccc5[nH]4)c3)c2)c1.O=C(O)C(F)(F)F` [TCMDC-133065] the “% Inhibition” value was 2.097%. With `COc1ccc(S(=O)(=O)N2CCOCC2)cc1NC(=O)c1cc2ccccc2o1` [TCMDC-124328] the “% Inhibition” value was -2.829%. In the case of `COc1ccc(C2CC(c3cccs3)=NN2C(=O)c2ccco2)cc1OC` (stereo not drawn) [TCMDC-123796], the “% Inhibition” value was 12.69%. With `COc1cc(Cc2cnc(N)nc2N)cc(OCCCCCCN2C(=O)c3ccccc3C2=O)c1OC` [TCMDC-138043] the “% Inhibition” value was 3.318%. For `COc1ccc(-n2ccnc2SCC(=O)Nc2cc(C(F)(F)F)ccc2Cl)c(OC)c1` [TCMDC-123822], the “% Inhibition” value was 7.482%. In the case of `CN1CCC(N(Cc2ccc(-c3cnc(NCc4ccccc4)nc3)cc2)S(=O)(=O)c2ccccc2)CC1` [TCMDC-137158], the “% Inhibition” value was 31.68%. With `CC(NCC(O)Cn1c2ccccc2c2ccccc21)c1ccccc1` (stereo not drawn) [TCMDC-124073] the “% Inhibition” value was 13.55%. For `O=S(=O)(Nc1cccc(CCN2CCC(N3CCCCC3)CC2)c1)c1cccc2cccnc12` [TCMDC-134074], the “% Inhibition” value was 50.45%. For `COc1cccc(C(=O)Nc2ccc(S(=O)(=O)c3cc4c(cc3OC)CCN(C)CC4)cc2)c1` [TCMDC-133790], the “% Inhibition” value was 79.19%. With `COc1cc(CN2CCC(N3CCc4cc(NC(=O)c5cc(C)on5)ccc43)C2)ccc1F` (stereo not drawn) [TCMDC-135084] the “% Inhibition” value was -32.41%. `CCNc1cc(C(=O)N[C@@H](Cc2ccccc2)[C@H](O)CNCc2cccc(OC)c2C)cc(N2CCCCS2(=O)=O)c1` [TCMDC-132413] was tested, and the “% Inhibition” value was 37.46%. With `CN1CCCN(Cc2ccc(-c3ccc(NC(=O)c4ccc(Cl)cc4)cc3)cc2)CC1` [TCMDC-132585] the “% Inhibition” value was -0.9433%. For `COc1ccc(-c2cncc3ccc(C(=O)NCCCn4ccnc4)nc23)cc1` [TCMDC-125412], the “% Inhibition” value was 77.43%. `OC1CCN(c2cc(-c3ccccn3)nc(-c3ccccn3)n2)CC1` [TCMDC-123786] was tested, and the “% Inhibition” value was 41.56%. In the case of `Cc1nc2ccc3nc(NC(=O)c4ccno4)sc3c2s1` [TCMDC-124989], the “% Inhibition” value was -34.07%. `COc1ccc2ncc(Cl)c(CCN3CCC(NCc4ccc5c(n4)NC(=O)CS5)CC3)c2c1` [TCMDC-141807] was tested, and the “% Inhibition” value was -3.776%. `CC(CN(C)C)Oc1ccc2[nH]c(-c3cccc(OCc4ccccc4)c3)nc2c1C#N` (stereo not drawn) [TCMDC-133767] was tested, and the “% Inhibition” value was 6.337%. `CC12CN3CC(C)(CN(C1)C3c1cc(Br)ccc1O)C2O` (stereo not drawn) [TCMDC-123838] was tested, and the “% Inhibition” value was -31.33%. With `N#Cc1ccc(N(CCNS(=O)(=O)c2cc(Br)c(Cl)s2)Cc2ccccc2C(F)(F)F)cc1C(F)(F)F` [TCMDC-135822] the “% Inhibition” value was 50.22%. With `O=S(=O)(NCCN1CCCC1)c1cccc(-c2ccc(CNC3Cc4ccccc4C3)cc2)c1` [TCMDC-132241] the “% Inhibition” value was 96.68%. In the case of `Cc1cc(C)cc(OCC(O)CN(CCN2CCOCC2)C(=O)Nc2ccc(Br)cc2)c1` (stereo not drawn) [TCMDC-141491], the “% Inhibition” value was 2.41%. `Cc1c(-c2cccc(CNCCc3ccc(Cl)cc3)c2)cnc(N)c1C` [TCMDC-138274] was tested, and the “% Inhibition” value was 9.871%. `COc1ccc2nccc([C@@H](O)CN3CCC(NC(=O)/C=C/c4cccc(-c5ccccc5)c4)CC3)c2c1` [TCMDC-141043] was tested, and the “% Inhibition” value was -22.17%. With `O=S(=O)(NCCN1CCCC1)c1cccc(-c2cccc(CNCc3ccccc3)c2)c1` [TCMDC-132226] the “% Inhibition” value was 104%. For `Fc1ccc2[nH]c(-c3cccc(-c4cccc(CNCc5cnn(-c6ccccc6)n5)c4)c3)nc2c1.O=C(O)C(F)(F)F` [TCMDC-132976], the “% Inhibition” value was -2.641%. For `COC(=O)c1ccc(C(=O)NCCCCN2CCC(c3ccc4c(c3OC)CCCC4)CC2)cc1-c1ccc(C(F)(F)F)cc1` [TCMDC-138705], the “% Inhibition” value was -64.43%. In the case of `Fc1ccc2nc(-c3ccc(-c4ccc(CN5CCN(CCN6CCOCC6)CC5)cc4)s3)[nH]c2c1` [TCMDC-133935], the “% Inhibition” value was 8.438%. `N=C(N)NN=CC(=O)Nc1ccc(Br)cc1` [TCMDC-137562] was tested, and the “% Inhibition” value was -7.978%. In the case of `CCOc1cc(CC)ccc1C1CCN(CCCCNC(=O)c2ccc(NC(=O)c3ccc(Cl)cc3)cc2)CC1` [TCMDC-138317], the “% Inhibition” value was 61.4%. In the case of `COc1ccc(CN2CCC(CNCC(c3ccccc3)c3ccccc3)CC2)cc1` [TCMDC-141342], the “% Inhibition” value was 89.13%. For `O=C(NCCCN1CCCC1=O)c1cnc(N2CCC(Oc3ccccc3)CC2)c(Cl)c1` [TCMDC-134054], the “% Inhibition” value was 50.82%. For `COc1cccc(CNC[C@@H](O)[C@H](Cc2ccccc2)NC(=O)c2cc(C(C)C)cc(N3CCCC3=O)c2)c1` [TCMDC-134130], the “% Inhibition” value was 14.96%. With `O=C(Cc1n[nH]c(=O)c2ccccc12)Nc1cccc(C(=O)Nc2cccc(C(F)(F)F)c2)c1` [TCMDC-125260] the “% Inhibition” value was 48.65%. In the case of `COc1cccc2c1CCN(CCN1CCC(NC(=O)c3ccc(-c4cccc(Cl)c4Cl)cc3)CC1)C2` [TCMDC-135476], the “% Inhibition” value was 76.97%. In the case of `COc1cc(OC)cc(-c2nn(-c3ccc([N+](=O)[O-])cc3C#N)c(=S)n2CC2CCCO2)c1` (stereo not drawn) [TCMDC-134716], the “% Inhibition” value was 96.39%. For `C=C(C)CSc1nc2c(c(=O)n1Cc1ccco1)C1(CCCCC1)Cc1ccccc1-2` [TCMDC-123895], the “% Inhibition” value was 6.726%. `O=C(Nc1ccc(Cn2nc(Cl)c(N3CCCNCC3)cc2=O)cc1)Nc1ccc(-c2ccccc2)cc1` [TCMDC-141696] was tested, and the “% Inhibition” value was -10.1%. In the case of `COc1cc(C(=O)NCCCN2CCN(c3cc(Cl)ccc3OC)CC2)ccc1-c1nc2cc(Cl)c(Cl)cc2[nH]1` [TCMDC-140079], the “% Inhibition” value was 4.425%. For `COc1ccc(NC(=O)Nc2cccc(-c3ccc(-c4nc5cccc(C)c5[nH]4)s3)c2)cc1` [TCMDC-133242], the “% Inhibition” value was 1.322%. With `O=C(O)CCSSc1cccc[n+]1[O-]` [TCMDC-141973] the “% Inhibition” value was 168.8%. For `CC(C)(C)c1ccc(S(=O)(=O)Nc2ccccc2N2CCOCC2)cc1` [TCMDC-124560], the “% Inhibition” value was 22.48%. In the case of `Cc1[nH]c(C)c(-c2ccc(Oc3cccc(Cl)c3)cc2)c(=O)c1Cl` [TCMDC-137395], the “% Inhibition” value was 75.57%. For `O=C(CCC1CCCC1)N(Cc1ccc(-c2ccc(CNCCc3ccccn3)cc2)cc1)CC1CCCCN1` (stereo not drawn) [TCMDC-141445], the “% Inhibition” value was 104.1%. In the case of `CC(C)(C)CCN1CCC(CNC(=O)c2cc(-c3cccc(Cl)c3)cs2)C1` (stereo not drawn) [TCMDC-134426], the “% Inhibition” value was 39.67%. `CC(C)(C)c1cc(NC(=O)c2ccc(Cl)c([N+](=O)[O-])c2)cc(C(C)(C)C)c1` [TCMDC-125604] was tested, and the “% Inhibition” value was 2.881%. For `COc1ccc(C=Cc2ccc(-c3c(C)[nH]c(C)c(Cl)c3=O)cc2)cc1OC` [TCMDC-135788], the “% Inhibition” value was 33.6%. With `CN(C)c1ccc(Br)c(Br)c1` [TCMDC-137228] the “% Inhibition” value was -4.164%. In the case of `Cc1noc(C)c1-c1cccc(CNCc2cccc(-c3cccc(-c4nc5cc(C(F)(F)F)ccc5[nH]4)c3)c2)c1.O=C(O)C(F)(F)F` [TCMDC-133053], the “% Inhibition” value was -28.51%. In the case of `Cc1ccoc1C(=O)Nc1ccc(-c2cccc(-c3nc4c(C)cccc4[nH]3)c2)cc1` [TCMDC-136837], the “% Inhibition” value was -21.37%. For `CC(C)CNc1c2c(nc3cnn(-c4c5c(nc6cn[nH]c46)CCCC5)c13)CCCC2` [TCMDC-131555], the “% Inhibition” value was -4.273%. For `CC(C)C[C@H](NC(=O)c1ccc(F)cc1)C(=O)N[C@H](/C=N/NC(=O)c1ccccc1)CCc1ccccc1` [TCMDC-135680], the “% Inhibition” value was -1.54%. With `COCCNCc1ncsc1-c1ccc2c(Nc3cc(O)ccc3C)ccnc2c1` [TCMDC-138465] the “% Inhibition” value was -33.69%. With `CC1(C)N=C(N)N=C(N)N1OCCc1ccc2ccccc2c1` [TCMDC-131755] the “% Inhibition” value was -0.2663%. For `CCCCC(=O)NC(c1cccs1)c1cc(Cl)c2cccnc2c1O` (stereo not drawn) [TCMDC-123653], the “% Inhibition” value was 45.79%. In the case of `O=C(NCCCCN1CCC2c3cccc(O)c3CCC21)c1ccc(-c2ccccc2)cc1` (stereo not drawn) [TCMDC-139086], the “% Inhibition” value was 3.232%. For `CC(C)C[C@@H]1C(=O)N[C@H](C2Cc3ccccc3C2)C(=O)N1[C@@H](C(=O)O)c1ccc(F)cc1F` [TCMDC-138777], the “% Inhibition” value was -24.68%. In the case of `NC1CCN(Cc2cccc(-c3ccc(-c4nc5ccccc5[nH]4)cc3)c2)C1` (stereo not drawn) [TCMDC-133846], the “% Inhibition” value was 28.29%. With `CC1CCc2sc(-c3nnc(SC(C)C(=O)NC4CC4)o3)cc2C1` (stereo not drawn) [TCMDC-124866] the “% Inhibition” value was 6.4%.
